Where “and” joins values, the source holds several entries; their conditions need not be identical. Equal values may be shown once. In all, about 5,500 compounds went through this assay and about 2,000 (36%) were called active. Another 18% or so got no clear call; they are omitted. Cut-off read from the data, not from the text of the source: active = normalized growth mostly below about 0.91 (no sharp cut-off); inconclusive = no clear call, values can overlap the other calls; inactive = mostly above about 0.92. Some of the results follow.
Test: chemical genetic growth profiling, strain panel (AID 1159580);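 note: tested at 20 µM; growth read once vehicle control cultures reached saturation at 30 °C; 1 = growth at the plate median or of vehicle wells; lower values mean less growth of the strain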
Settings: S. cerevisiae deletion strains, growth OD

Measured: normalized growth

O=C(O)c1ccccc1C(=O)Nc1ccc(S(=O)(=O)Nc2nccs2)cc1
inactive: locus YAL013W, strain DEP1, hits give low values 1.01 | locus YAL021C, strain ccr4, hits give low values 0.977 | locus YAL026C, strain drs2, hits give low values 0.986 | locus YAL030W, strain snc1, hits give low values 0.987 | locus YBL061C, strain skt5, hits give low values 0.968 | locus YBR009C, strain hhf1, hits give low values 0.994 | locus YBR021W, strain FUR4, hits give low values 1.01 | locus YBR023C, strain chs3, hits give low values 0.966 | locus YBR171W, strain sec66, hits give low values 0.978 | locus YBR229C, strain ROT2, hits give low values 1 | locus YBR231C, strain swc5, hits give low values 0.985 | locus YBR279W, strain paf1, hits give low values 0.991 | locus YCL011C, strain gbp2, hits give low values 0.978 | locus YCL016C, strain dcc1, hits give low values 0.954 | locus YCL029C, strain bik1, hits give low values 0.994 | locus YCL061C, strain MRC1, hits give low values 0.971 | locus YCL069W, strain vba3, hits give low values 0.988 | locus YCR088W, strain abp1, hits give low values 0.987 | locus YDL005C, strain med2, hits give low values 0.973 | locus YDL035C, strain GPR1, hits give low values 1.02 | locus YDL040C, strain nat1, hits give low values 0.977 | locus YDL074C, strain BRE1, hits give low values 1.01 | locus YDL101C, strain DUN1, hits give low values 1.01 | locus YDL134C, strain PPH21, hits give low values 1 | locus YDL185W, strain tfp1, hits give low values 0.995 | locus YDL192W, strain arf1, hits give low values 0.998 | locus YDR001C, strain nth1, hits give low values 0.987 | locus YDR069C, strain doa4, hits give low values 0.975 | locus YDR101C, strain arx1, hits give low values 0.984 | locus YDR137W, strain rgp1, hits give low values 0.963 | locus YDR159W, strain sac3, hits give low values 0.992 | locus YDR162C, strain NBP2, hits give low values 1 | locus YDR195W, strain ref2 0.996 | locus YDR297W, strain sur2, hits give low values 0.988 | locus YDR318W, strain mcm21, hits give low values 0.999 | locus YDR334W, strain swr1, hits give low values 0.966 | locus YDR335W, strain msn5, hits give low values 0.984 | locus YDR388W, hits give low values 0.993 | locus YDR392W, strain spt3, hits give low values 0.93 | locus YDR502C, strain sam2, hits give low values 1 | locus YEL003W, strain gim4, hits give low values 1.01 | locus YEL037C, strain rad23, hits give low values 0.981 | locus YEL061C, strain CIN8 (second series), hits give low values 0.99 | locus YEL061C, strain CIN8, hits give low values 1.01 | locus YER015W, strain faa2, hits give low values 0.96 | locus YER016W, strain bim1, hits give low values 0.993 | locus YER110C, hits give low values 0.998 | locus YER111C, strain swi4, hits give low values 0.973 | locus YER155C, strain BEM2 (second series), hits give low values 0.981 | locus YER155C, strain BEM2, hits give low values 0.995 | locus YER167W, strain BCK2, hits give low values 0.996 | locus YFR010W, strain ubp6, hits give low values 0.999 | locus YGL078C, strain dbp3, hits give low values 0.994 | locus YGL086W, strain mad1, hits give low values 0.991 | locus YGL167C, strain pmr1, hits give low values 0.962 | locus YGL173C, strain kem1, hits give low values 0.959 | locus YGL227W, strain vid30, hits give low values 0.985 | locus YGL240W, strain doc1, hits give low values 0.992 | locus YGL248W, strain PDE1, hits give low values 1 | locus YGL253W, strain hxk2, hits give low values 0.984 | locus YGR135W, strain pre9, hits give low values 0.995 | locus YGR229C, strain SMI1, hits give low values 1.01 | locus YGR252W, strain gcn5, hits give low values 0.995 | locus YHR013C, strain ard1, hits give low values 0.949 | locus YHR027C, strain rpn1, hits give low values 0.977 | locus YHR030C, strain SLT2, hits give low values 1 and 1.03 | locus YHR079C, strain IRE1 (second series), hits give low values 0.995 | locus YHR079C, strain IRE1, hits give low values 1.05 | locus YHR094C, strain hxt1, hits give low values 0.994 | locus YHR129C, strain ARP1, hits give low values 1 | locus YHR142W, strain chs7, hits give low values 0.959 | locus YHR200W, strain rpn10, hits give low values 0.995 | locus YIL066C, strain RNR3, hits give low values 1.01 | locus YIL073C, strain SPO22, hits give low values 1.01 | locus YIL125W, strain kgd1, hits give low values 0.991 | locus YIR030C, strain dcg1, hits give low values 0.993 | locus YJL092W, strain hpr5, hits give low values 0.983 | locus YJL095W, strain BCK1 (second series), hits give low values 0.982 | locus YJL095W, strain BCK1, hits give low values 1.02 and 1.01 | locus YJL115W, strain asf1, hits give low values 0.973 | locus YJL129C, strain trk1, hits give low values 0.976 | locus YJL134W, strain LCB3, hits give low values 1 | locus YJL154C, strain vps35, hits give low values 0.979 | locus YJL164C, strain tpk1, hits give low values 0.991 | locus YJL166W, strain qcr8, hits give low values 0.985 | locus YJL168C, strain set2, hits give low values 0.993 | locus YJL187C, strain SWE1 (second series), hits give low values 1.02 | locus YJL187C, strain SWE1, hits give low values 0.979 | locus YJR043C, strain POL32, hits give low values 0.995
